Inconclusive results are not listed. Entries that show only a call come without a potency. Active and inactive are the calls of the source. The call rests on the fitted dose curve; in most records, active means well fitted inhibition curve with a large enough effect; inconclusive means small, poorly fitted or top-dose-only effect; inactive means no such curve, though single readings can be large or run the other way.
Potency means the concentration at half of the fitted maximal effect.

The assay in a line: Primary fluorescence-based thiol-reactive (MSTI) qHTS assay for identification of artifact compounds. (AID 1845221). Further: nearly all actives have a fitted effect of over 65% in size. As to conditions: MSTI thiol-reactivity probe, 1 h; series mostly up to 53.8 µM. The gist of the method: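 Thiol-reactive compounds detected by quenching of 4 uM MSTI fluorescence (525/598 nm) after 1 h room-temperature dark incubation in PBS pH 7.4, 2% DMSO. qHTS titration; percent inhibition Hill-fitted against Acetyl-MSTI/MSTI controls.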
Consider `CC1CCCCCCCc2cc(O)cc(O)c2C(=O)O1` (stereo not given), for which the Potency was 26.7 µM (active).

For the compound `C=C1CCC2C(C)(C)CC(O)CC2(C)C1CCC(C)CC(=O)O` (stereo not given), the Potency was 18.5 µM (active).

As to `C[C@@H](NC(=O)c1cc(C(=O)N[C@@H](Cc2ccccc2)[C@H](O)CNC2CC2)cc(N(C)S(C)(=O)=O)c1)c1ccccc1`, the Potency result is “inactive”.

For the compound `C=CC1(C)CC2CCC3C(C)(C(=O)O)CCCC3(C)C2=CC1=O` (stereo not given), the Potency result was “inactive”.

With `CC1(C)OC(=O)C=C[C@@]2(C)C1CC(=O)[C@]1(C)C2CC[C@@]2(C)[C@H](c3ccoc3)OC(=O)[C@H]3O[C@]321` (stereo not given in full), the Potency entry was “inactive”.

Turning to `COc1cc(O)cc(C)c1C(=O)OC1C(CO)OC(n2ccc(=O)[nH]c2=O)C1OC(C)=O` (stereo not given), the Potency is 9.22 µM (active).

With `CC1=CC(=O)CC(C)(C)C1CO[C@@H]1O[C@H](CO)[C@@H](O)[C@H](O)[C@H]1O` (stereo not given in full), the Potency entry is “inactive”.

Take `C=C1CCC2[C@@](C)(C(=O)O)CCC[C@@]2(C)[C@@H]1CCc1ccoc1` (stereo not given in full): the Potency entry is “inactive”.

Regarding `CC[C@@H](C)[C@H](N)C(=O)N1Cc2ccccc2C1`, the Potency entry was “inactive”.

Turning to `COc1cc(C2Oc3c(OC)cc(CCCO)cc3C2CO)ccc1O` (stereo not given), the Potency is 13.1 µM (active).

With `C=C1C(OC(C)=O)C(=O)C2C(C)(C)C(O)CCC2(C)C1CC(OC(C)=O)/C(C)=C/COC(C)=O` (stereo not given), the Potency entry is “inactive”.

For `C/C(=C\CCC(C)C1CC(O)C2(C)C3CCC4C(C)(C)C(OC5OCC(O)C(O)C5O)CCC45CC35CC(O)C12C)C(=O)O` (stereo not given), the Potency result was “inactive”.

Regarding `CC1C2=CC(=O)OC2(O)CC2C1CCC1C(C)(C)CCC(O)C21C` (stereo not given), the Potency result is “inactive”.

On to `CC(C)c1ccc2c(c1)C(=O)CC1C(C)(C(=O)O)CCCC21C` (stereo not given), for which the Potency result was “inactive”.

Turning to `CC1(C)[C@@H]2CC=C(CO[C@@H]3O[C@H](CO[C@@H]4OC[C@H](O)[C@H](O)[C@H]4O)[C@@H](O)[C@H](O)[C@H]3O)[C@H]1C2`, the Potency entry was “inactive”.

Turning to `COc1ccc(CCC(=O)O)c(O[C@@H]2O[C@H](CO)[C@@H](O)[C@H](O)[C@H]2O)c1`, the Potency entry was “inactive”.

In the case of `Cc1ccc(-n2nc(C(C)(C)C)cc2NC(=O)Nc2cc(COc3cccnc3)[nH]n2)cc1`, the Potency entry is “inactive”.

With `C=CC(C)(O)CC/C=C(\C)COC1O[C@H](CO)[C@@H](O)[C@H](O)[C@H]1O` (stereo not given in full), the Potency is 2.93 µM (active).

Regarding `O=C(N[C@@H]1CC[C@@H](c2cccc(F)c2F)CN(CC(F)(F)F)C1=O)N1CCC(n2c(=O)[nH]c3ncccc32)CC1`, the Potency result is “inactive”.

For the compound `CN1C(=O)N(c2cc(Cl)cc(Cl)c2)C(=O)[C@@]1(C)Cc1ccc(Br)cc1`, the Potency entry is “inactive”.

Values taken from PubChem BioAssay (NCATS).
